Sampled rows, rich in hits. Any-hit rate of the full collection: about 3.2%.
Mtb bLac sens – beta-lactam sensitization of Mtb H37Rv; M. tuberculosis H37Rv growth with meropenem, percent inhibition; inhibition, % at 25 µM; 0.27% of 330,000 active; call rule not given here;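 further: growth measured after seven days incubation then overnight dye step; 0% = bacteria only wells and 100% = bacteria with antibiotic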
Mtb FBA inh – inhibits M. tuberculosis FBA enzyme. purified M. tuberculosis FBA, fluorescence read-out. inhibition, % at 1 µM. 2.3% of 360,000 active. AID 588726; in the data active means inhibition above about 27%;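 further: 0% = vehicle and 100% = reference inhibitor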
Target sequence (P9WQA3 whole entry, looked up): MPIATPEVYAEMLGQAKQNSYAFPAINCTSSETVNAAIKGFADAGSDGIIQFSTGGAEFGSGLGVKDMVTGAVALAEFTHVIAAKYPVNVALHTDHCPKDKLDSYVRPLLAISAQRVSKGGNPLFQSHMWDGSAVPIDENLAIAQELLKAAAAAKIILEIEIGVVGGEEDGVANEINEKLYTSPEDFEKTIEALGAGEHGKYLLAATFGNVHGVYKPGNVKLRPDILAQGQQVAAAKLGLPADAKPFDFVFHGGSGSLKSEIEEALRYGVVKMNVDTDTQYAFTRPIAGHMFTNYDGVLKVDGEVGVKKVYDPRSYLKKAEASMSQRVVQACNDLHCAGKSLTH
GDH-TPI inh – inhibits GDH-TPI coupling enzymes, artifact for Mtb FBA screen; GDH-TPI coupled enzyme counterscreen, NADH absorbance; 1.2% of 360,000 active; inhibition, % at 4.8 µM; in the data active means inhibition above about 30%;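 further: 0% = DMSO wells and 100% = wells lacking the enzyme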
PriA SSB inh – K. pneumoniae PriA-SSBct interaction inhibition; AlphaScreen SSBct-PriA binding, biotinylated peptide; inhibition, % at 33 µM; 0.6% of 430,000 active; AID 1272365; in the data active means inhibition mostly above about 37%, no sharp cut-off; inactive means mostly below about 20%;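 further: plate controls were negative control peptide for no effect and reference peptide for full effect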
UGM FP inh – blocks M. tuberculosis UGM enzyme. P9WIQ1. purified UGM, fluorescence polarization probe displacement. inhibition, % at 10 µM. 0.06% of 320,000 active; in the data active means inhibition above about 10%, passing the limit was not always enough
Rv3671c protease – inhibits the M. tuberculosis serine protease Rv3671c. 0.048% of 320,000 active. inhibition, % at 5.96 µM. AID 2606. P9WHR9;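 further: extracellular domain of Rv3671c used as enzyme; 0% = enzyme with DMSO and 100% = no enzyme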
Rv3671c confirm – Rv3671c protease inhibition, confirmation; shares compounds with Rv3671c protease; inhibition, % at 5.96 µM; 40% of 140 active; AID 2761
Numbers without * were called inactive; i = inactive; ? = inconclusive; nt = not tested or not shown. Unless noted, no stated cut-off is given here; in the data, active means inhibition above about 38%; inactive means the rest.

SMILES	Mtb bLac sens	Mtb FBA inh	GDH-TPI inh	PriA SSB inh	UGM FP inh	Rv3671c protease	Rv3671c confirm
Fc1ccc(NC(=S)Nc2ccc3nccnc3c2)cc1	-3	9	13	45*	2	-5	nt
O=C(NCc1ccco1)c1cccc(Nc2nc3ccc(Br)cc3[nH]2)c1	-3	3	-3	0	0	40*	44*
Cc1ccc(CNC(=O)CCc2c(C)nc3c(c(C)nn3-c3ccc(C)cc3)c2C)cc1	9	1	4	-11	2	5	nt
COc1cccc(/C=N/Nc2ccc([N+](=O)[O-])cn2)c1O	15	-8	5	nt	0	81*	-4
Cc1ccc(-c2nc3ccccn3c2NCc2ccc3c(c2)OCO3)cc1	0	20	11	45*	1	4	nt
Cc1cc2c(N)cccc2nn1	2	-6	15	33	-1	55*	-1
C(=N\Nc1nc2ccccc2[nH]1)/c1c[nH]c2ccccc12	90	0	19	nt	3	41*	92*
COc1cccc(CNC(=O)c2ccc(NC(=O)C3=CSCCO3)cc2)c1	8	2	8	-19	-3	61*	-6
O=S(=O)(NCC1CCN(C2CCCC2)CC1)c1ccc2c(c1)CCCC2	nt	nt	nt	-3	nt	nt	nt
COc1cc2nc(Nc3ccc(C)c(Cl)c3)nc(N)c2cc1OC	100	4	0	5	4	74*	74*
Cn1c(N=Cc2c(O)ccc3ccccc23)nc2ccccc21	nt	nt	nt	19	nt	nt	nt
CC(CC(=O)Nc1ccc(N(C)C)cc1)=NNC(=O)c1ccccn1	nt	nt	nt	76	nt	nt	nt
CCOC(=O)NC(=O)/C(C#N)=C\Nc1sccc1C(=O)OC	-7	-2	6	-11	5	41*	2
Cc1cc(=O)oc(C)c1C(=O)NCCNC(=O)c1c(C)cc(=O)oc1C	-4	4	-5	-11	-3	-7	nt
CC(=O)c1c(OC(=O)c2ccco2)c2ccccc2n1C	10	0	11	-2	-1	74*	77*
Cc1ccc(-n2c(SCC(=O)Nc3ccc4c5c(cccc35)CC4)nc(O)cc2=O)cc1	3	1	-2	-5	2	45*	-8
O=C(COc1cccc2ccc(N3CCCCC3)nc12)NCc1ccc2c(c1)OCO2	nt	nt	nt	-2	nt	nt	nt
CCn1c(=NC(=O)C2CCCN2S(=O)(=O)c2ccc(OC)cc2)sc2ccccc21 (stereo not given)	nt	nt	nt	21	nt	nt	nt
Cc1nn(Cc2ccccc2)c(C)c1NC(=O)c1ccc([N+](=O)[O-])cc1[N+](=O)[O-]	-1	-1	2	-10	-3	166*	-7
c1ccc(-c2nc3cc4ccccc4cc3[nH]2)nc1	89	6	16	-6	0	39*	44*
Cc1cc(C)n2nc(SCC(=O)N/N=C/c3ccccn3)nc2n1	1	-4	0	nt	1	76*	-6
COc1ccc(C#Cc2c(-c3ccccc3)n(C)c3ccccc23)cc1	-4	10	12	-35	-1	-8	nt
Cc1ccc2nc3c(cc(S(=O)(=O)c4ccccc4)c(=N)n3Cc3ccco3)c(=O)n2c1	11	121*	5	-8	2	-9	nt
C(=N\Nc1nc2ccccc2[nH]1)/c1cccc2cccnc12	83	-1	18	i	-1	38*	27
COC(=O)c1ccc(C)c(-n2c(N)c(C(=O)NCc3ccco3)sc2=S)c1	nt	nt	nt	31	nt	nt	nt
SMILES	Mtb bLac sens	Mtb FBA inh	GDH-TPI inh	PriA SSB inh	UGM FP inh	Rv3671c protease	Rv3671c confirm
COCCn1nnnc1CN1CCN(c2cccc(C(F)(F)F)c2)CC1	-1	191*	-5	-15	4	-1	nt
COc1cccc(N=C(C)N(C)CCNS(=O)(=O)c2ccc(Cl)cc2)c1	nt	nt	nt	0	nt	nt	nt
CC(C)Oc1ccc(CCC(=O)N/N=C/c2ccc3c(c2)OCO3)cc1	1	2	0	nt	3	38*	0
CC1CCCC(=NNC(=S)NCc2ccccc2)C1 (stereo not given)	nt	nt	nt	2	nt	nt	nt
CCNc1cc(O)ccc1C	-2	2	6	17	4	63*	11
CC(=O)c1sc2ccccc2c1OC(=O)c1ccco1	99	1	1	-4	0	61*	56*
Cc1cc(C)cc(NC(=O)N(C)C)c1	nt	nt	nt	-8	nt	nt	nt
CC(C)Cn1c(/C=C/c2ccco2)nc2ccccc21	6	6	12	2	1	-1	nt
Cc1cc(C)n(-c2nc(CCNS(=O)(=O)Cc3cccc(F)c3)cs2)n1	nt	nt	nt	-1	nt	nt	nt
O=C1c2c(O)cccc2Cc2cccc(O)c21	-1	0	1	8	-2	58*	27
CCN(CC)C(=O)C1CCCN(C(=O)CCn2nnnc2CN2CCOCC2)C1 (stereo not given)	?	-1	1	11	-1	6	nt

Screening results: PubChem BioAssay, several laboratories
